SRC2 inh: human SRC2 (NCOA2) inhibition | Q15596 | HEK293 GAL4-SRC2 luciferase reporter, luminescence | inhibition, % at 9 µM | 0.17% of 370,000 active;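 active = inhibition above the mean inhibition of all tested compounds plus 3 SD, set per campaign, cut at about 52% in these data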;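 note: 0% = DMSO treated cells and 100% = cells given Gossypol at 36 µM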
NCOA3 inh: human NCOA3 inhibition. inhibition, % at 3.6 µM. 0.17% of 360,000 active. Q9Y6Q9. HEK293 GAL4-SRC3 luciferase reporter, luminescence;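 active = inhibition above a per-campaign cutoff, the mean of all compounds plus 3 SD, cut at about 60% in these data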;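 note: 0% = DMSO-treated cells and 100% = gossypol-treated cells at 36 µM; higher means less SRC3-driven luciferase light from the GAL4 reporter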
NR2F2 inh: NR2F2 (human) inhibition, primary screen; P24468; HEK293T NGFI-A luciferase reporter, luminescence; inhibition, % at 8.6 µM; 0.7% of 370,000 active; AID 686940;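 active = inhibition above a per-plate cutoff, mean inhibition of test wells between control levels plus 3 SD, cut at about 38% in these data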;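 note: cells cotransfected with COUP-TFII expression vector driving the NGFI-A reporter; 0% = median of COUP-TF2 test wells and 100% = reporter-only cells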
Target sequence (P24468 whole entry, looked up): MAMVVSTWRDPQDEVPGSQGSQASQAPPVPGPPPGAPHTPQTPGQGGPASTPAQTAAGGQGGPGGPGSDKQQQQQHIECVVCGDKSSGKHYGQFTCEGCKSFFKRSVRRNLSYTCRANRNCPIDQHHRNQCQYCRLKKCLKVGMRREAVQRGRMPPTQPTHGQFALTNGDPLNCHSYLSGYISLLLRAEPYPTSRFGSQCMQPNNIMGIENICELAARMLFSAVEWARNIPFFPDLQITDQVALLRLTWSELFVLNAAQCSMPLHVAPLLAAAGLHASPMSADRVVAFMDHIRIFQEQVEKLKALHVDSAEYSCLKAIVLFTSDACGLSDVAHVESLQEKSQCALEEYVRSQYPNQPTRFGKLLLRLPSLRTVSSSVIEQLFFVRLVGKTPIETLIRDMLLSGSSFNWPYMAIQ
LRH-1 inv ag: NR5A2 inverse agonism in reporter assay | AID 602396 | O00482 | 0.13% of 360,000 active | inhibition, % at 3.6 µM | HEK293T StAR-luciferase reporter, LRH-1 transfected, 24 h;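 active = inhibition above the mean inhibition of all tested compounds plus 3 SD, cut at about 73% in these data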;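 note: 0% = DMSO wells and 100% = reporter-only cells lacking LRH-1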
SRC1 inh: inhibits human SRC1 coactivator | 0.12% of 360,000 active | Q15788 | AID 588354 | HEK293 GAL4-SRC1 luciferase reporter, luminescence | inhibition, % at 3.6 µM;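 active = inhibition above the campaign mean plus 3 SD, with each screening campaign given its own cutoff, cut at about 60% in these data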;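 note: 0% = DMSO treated cells and 100% = gossypol at 36 µM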
Gli-Sufu block: blocks Gli-Sufu signaling in a luciferase reporter | Sufu-KO-LIGHT fibroblasts, Gli luciferase reporter luminescence | inhibition, % at 5 µM | 0.74% of 340,000 active | AID 588413;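 active = inhibition above about 55%, limit read from the data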;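 note: 0% = DMSO-treated cells and 100% = wells with medium but no cells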
Gli-Sufu confirm: Gli-SUFU antagonism confirmation, single concentration. inhibition, % at 5 µM. 40% of 2,500 active. shares compounds with Gli-Sufu block. Sufu-KO-LIGHT cells, Gli luciferase reporter, luminescence;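 active = mean inhibition at 5 µM reaching about 45%, limit read from the data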;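 note: plate controls were DMSO-treated cells for no effect and wells lacking cells for full effect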
Gli cytotox: cytotoxicity counter-screen for Gli-SUFU antagonists; shares compounds with Gli-Sufu block; 32% of 2,500 active; cytotoxicity, % at 5 µM; AID 651994; Sufu-KO-LIGHT cells cytotoxicity, ATP luminescence;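 active = mean cytotoxicity at 5 µM above about 25%, limit read from the data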;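 note: cells exposed to compound overnight for roughly 16 to 18 hours; plate controls were DMSO wells with cells for no effect and medium without cells for full effect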
Wnt3a counter: inhibits Wnt3a reporter, counter-screen for Gli-SUFU antagonists. shares compounds with Gli-Sufu block. AID 651995. Wnt-LIGHT cells, Wnt3a-driven luciferase reporter, luminescence. inhibition, % at 6.25 µM. 20% of 2,500 active;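 active = mean inhibition above about 25%, limit read from the data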
The depositor's hits bear a star; x = no result given. An excerpt weighted towards active compounds, which were near 1.2% of everything screened.

SMILES	SRC2 inh	NCOA3 inh	NR2F2 inh	LRH-1 inv ag	SRC1 inh	Gli-Sufu block	Gli-Sufu confirm	Gli cytotox	Wnt3a counter
O=C(C[C@@H]1C/C=C\C[C@H](NC(=O)OCC2c3ccccc3-c3ccccc32)C(=O)OC[C@H]2CCCN2C1=O)N[C@H](CO)Cc1ccccc1	-22.5	-27.2	3.0	12.0	-1.4	67.7*	65.0*	24.0	-18.9
COc1ccc(-c2cn(-c3ccc(Cl)cc3)c3[n+]2CCCCC3)cc1	-9.9	20.1	7.9	-5.5	-6.1	80.5*	78.5*	31.0*	20.3
C/C(=N\O)C(C)(C)Nc1ccccc1F	-38.9	15.5	16.7	-5.0	6.9	95.8*	10.1	13.4	-27.3
CC(=O)C1=C(C)N(Cc2ccc(F)cc2)C(=S)NC1c1ccccc1 (stereo not drawn)	-14.6	x	12.4	x	x	x	x	x	x
COc1ccc(C)cc1Nc1n[n+](-c2ccccc2)c(-c2ccc(N(C)C)cc2)s1	12.3	-15.8	2.1	-5.5	-29.7	61.3*	x	x	x
COc1cc(NC(=O)Cc2nn(C)c(=O)c3ccccc23)cc(OC)c1	3.0	22.7	37.2	19.6	-5.2	24.2	x	x	x
COC(=O)C1=C(C)N(Cc2cccc(C(F)(F)F)c2)C(=NCc2cc(OC)c(OC)c(OC)c2)NC1CCc1ccccc1 (stereo not drawn)	13.4	x	0.3	x	x	x	x	x	x
Cc1nc2ncccn2c1-c1csc(Nc2ccc(N(C)C)cc2)n1	9.2	2.2	-83.2	29.8	-21.1	61.7*	57.4*	45.4*	-90.4
Cc1cc(C(=O)NCc2cc(F)cc3c2OCOC3)nn1C	-17.3	23.5	-15.4	0.6	-3.4	9.5	x	x	x
O=C(c1ccco1)N1CCN=C1SCc1cccc(F)c1	3.7	9.2	22.5	-46.7	1.1	-7.4	x	x	x
Cc1ccc(S(=O)(=O)N2CC3=C(c4ccccc4)CC4(C)C(=O)C(C)(C)CC4=C3C2)cc1 (stereo not drawn)	-3.9	x	2.6	x	x	x	x	x	x
CCCCNC(=O)C1(C(=O)c2ccc(OC)cc2)CC(c2ccccn2)=NO1 (stereo not drawn)	-42.2	x	-20.4	x	x	x	x	x	x
O=C(NCCN1CCC(Cc2ccccc2)CC1)C1CCCN(S(=O)(=O)c2ccccc2[N+](=O)[O-])C1 (stereo not drawn)	31.8	x	31.3	x	x	x	x	x	x
COc1cccc2sc3ccc(C#CC4(O)CCCCC4)cc3c(=O)c12	-51.4	-74.4	-20.2	-147.4	-76.7	-100.0	x	x	x
COc1cccc(CN(C)C(=O)c2cccc(NC(=O)CC3SC(N4CCCCC4)=NC3=O)c2)c1OC (stereo not drawn)	27.4	4.9	-8.3	-13.5	11.8	-4.3	x	x	x
N#Cc1c(-c2ccccc2)cc(C2CC2)nc1N	-18.3	-8.3	-8.1	3.2	-10.4	50.3	21.6	23.6	-14.5
COc1ccc(-c2c(NC(C)=O)n(C)c3ccccc3c2=O)cc1	-20.0	7.5	1.3	8.4	-10.3	99.6*	10.9	22.1	-21.7
O=C(CN(C(=O)c1csnn1)c1ccc(Cl)cc1)NCc1ccc2c(c1)OCO2	-21.6	12.8	22.0	-26.4	3.8	52.9	2.3	5.4	-11.6
Cc1ccc(-n2c(SCC(=O)Nc3ccc(OCc4ccccc4)cc3)nnc2-c2ccco2)cc1	-25.2	x	0.7	x	x	x	x	x	x
S=C(Nc1cccnc1)NC1CCCC1	13.4	1.2	-14.5	6.3	2.2	59.1*	6.2	5.7	3.8
CCN(CC)C(=O)c1oc2ccc(S(=O)(=O)N3CCCCCC3)cc2c1C	23.7	22.7	19.9	6.0	2.6	25.3	x	x	x
O=C(C[C@H]1C/C=C\C[C@H](NC(=O)OCC2c3ccccc3-c3ccccc32)C(=O)OC[C@@H]2CCCN2C1=O)N[C@H](CO)Cc1ccccc1	x	6.2	x	8.3	-0.7	50.2	45.8*	11.4	-7.5
O=C(c1ccccc1)c1cccc(NC(=O)c2ccco2)c1	-24.4	-31.0	-20.8	5.6	-27.6	-0.8	x	x	x
COc1ccccc1OC(C)C(=O)Nc1nc(-c2ccc(S(=O)(=O)N3CCOCC3)cc2)cs1 (stereo not drawn)	-5.4	20.1	1.9	-0.4	17.8	19.2	x	x	x
Cc1ccc(CN2CCN(Cc3ccc(-n4cccn4)cc3)CC2CCO)cc1 (stereo not drawn)	12.9	20.4	6.6	2.2	-1.7	26.2	x	x	x
SMILES	SRC2 inh	NCOA3 inh	NR2F2 inh	LRH-1 inv ag	SRC1 inh	Gli-Sufu block	Gli-Sufu confirm	Gli cytotox	Wnt3a counter
COc1ccc(CCN2CC(C(=O)O)CC2=O)cc1 (stereo not drawn)	2.6	2.2	-0.3	2.3	-12.4	96.1*	2.9	2.7	-4.5
CCCCCCC(=O)NC1CCCCN(Cc2cccc(Cl)c2)C1=O (stereo not drawn)	2.4	x	0.3	x	x	x	x	x	x
Cc1ccccc1C(=O)N[C@H](C(=O)N1CCC[C@H]1C(=O)NCCc1ccccc1Cl)C(C)C	1.9	x	-5.5	x	x	x	x	x	x
C=CCN1C(=O)c2n[nH]c(C)c2C1c1ccc(C)cc1 (stereo not drawn)	-13.9	x	8.0	x	x	x	x	x	x
CN(C)[C@@H]1CCN(c2ccc3c(c2)O[C@@H]2CCN(C2)S3(=O)=O)C1	3.8	x	-6.9	x	x	x	x	x	x
COc1cc(CN(C)CC2CCCN(CCc3ccc(F)cc3)C2)c(Cl)cc1O (stereo not drawn)	-2.8	-3.6	-2.1	-8.1	1.1	55.1*	15.2	6.5	-25.4
COc1ccc(-n2cc(-c3ccc(OC(F)F)cc3)[n+]3c2CCCCC3)cc1	14.6	21.8	9.7	21.5	15.3	81.4*	82.9*	32.6*	9.0
COc1ccc(C2C(O)C(c3c[nH]c4ccccc34)=NN2C(=O)CCl)cc1 (stereo not drawn)	72.7*	19.3	24.9	-6.5	-38.9	85.8*	x	x	x
Nc1ccn([C@@H]2O[C@H](C(=O)N[C@H](Cc3ccccc3)C(=O)N3CCC(F)(F)CC3)[C@@H](O)[C@H]2O)c(=O)n1	14.1	x	15.5	x	x	x	x	x	x
CCc1c(C)sc2nc(C(C)C)nc(SCC(=O)N3CCc4ccccc4C3)c12	17.1	x	5.7	x	x	83.1*	85.4*	41.4*	13.0
O=c1c2ccccc2nc(N/N=C/c2c(O)ccc3ccccc23)n1O	18.1	74.3*	32.4	84.4*	66.6*	33.2	x	x	x
C[C@H](O)[C@@H]1CN2CCc3c([nH]c4c(-c5ccccc5)cccc34)[C@@H]2C[C@@H]1N(C)C(=O)NC1CCCCC1	-15.7	x	-15.9	x	x	x	x	x	x
COc1ccc(C(=O)NC(C)c2nc3ccccc3n2C)cc1OC (stereo not drawn)	-38.0	6.7	-1.4	0.0	18.9	5.4	x	x	x
Cc1nc(-c2cccc(NC(=O)c3ccco3)c2)cs1	-17.8	6.3	8.8	-34.5	-23.1	-9.9	x	x	x

Screening results (PubChem BioAssay)
